Test results from PubChem BioAssay.

What was measured:
[1] = tested on: Botulinum neurotoxin type F light chain protease (Clostridium botulinum); test: Botulinum neurotoxin type F light chain protease inhibition, multiplex microsphere flow cytometry, validation set (AID 588459); settings: multiplex microsphere protease substrate cleavage assay, at 10 µM, stronger effect = higher value
[2] = target: Botulinum neurotoxin type A (Clostridium botulinum) (UniProt P0DPI0); test: BoNT/A light chain protease inhibitors, biochemical, multiplex microsphere flow cytometry, validation set (AID 588460); settings: at 10 µM, stronger effect = higher value
[3] = target: Lethal factor (Bacillus anthracis) (UniProt P15917); test: Lethal factor protease inhibitors, Bacillus anthracis, multiplex microsphere cleavage assay, validation set (AID 588461); settings: flow cytometry, at 10 µM, stronger effect = higher value

Measured: inhibition

Botulinum neurotoxin type A (Clostridium botulinum), sequence (P0DPI0 whole entry, looked up): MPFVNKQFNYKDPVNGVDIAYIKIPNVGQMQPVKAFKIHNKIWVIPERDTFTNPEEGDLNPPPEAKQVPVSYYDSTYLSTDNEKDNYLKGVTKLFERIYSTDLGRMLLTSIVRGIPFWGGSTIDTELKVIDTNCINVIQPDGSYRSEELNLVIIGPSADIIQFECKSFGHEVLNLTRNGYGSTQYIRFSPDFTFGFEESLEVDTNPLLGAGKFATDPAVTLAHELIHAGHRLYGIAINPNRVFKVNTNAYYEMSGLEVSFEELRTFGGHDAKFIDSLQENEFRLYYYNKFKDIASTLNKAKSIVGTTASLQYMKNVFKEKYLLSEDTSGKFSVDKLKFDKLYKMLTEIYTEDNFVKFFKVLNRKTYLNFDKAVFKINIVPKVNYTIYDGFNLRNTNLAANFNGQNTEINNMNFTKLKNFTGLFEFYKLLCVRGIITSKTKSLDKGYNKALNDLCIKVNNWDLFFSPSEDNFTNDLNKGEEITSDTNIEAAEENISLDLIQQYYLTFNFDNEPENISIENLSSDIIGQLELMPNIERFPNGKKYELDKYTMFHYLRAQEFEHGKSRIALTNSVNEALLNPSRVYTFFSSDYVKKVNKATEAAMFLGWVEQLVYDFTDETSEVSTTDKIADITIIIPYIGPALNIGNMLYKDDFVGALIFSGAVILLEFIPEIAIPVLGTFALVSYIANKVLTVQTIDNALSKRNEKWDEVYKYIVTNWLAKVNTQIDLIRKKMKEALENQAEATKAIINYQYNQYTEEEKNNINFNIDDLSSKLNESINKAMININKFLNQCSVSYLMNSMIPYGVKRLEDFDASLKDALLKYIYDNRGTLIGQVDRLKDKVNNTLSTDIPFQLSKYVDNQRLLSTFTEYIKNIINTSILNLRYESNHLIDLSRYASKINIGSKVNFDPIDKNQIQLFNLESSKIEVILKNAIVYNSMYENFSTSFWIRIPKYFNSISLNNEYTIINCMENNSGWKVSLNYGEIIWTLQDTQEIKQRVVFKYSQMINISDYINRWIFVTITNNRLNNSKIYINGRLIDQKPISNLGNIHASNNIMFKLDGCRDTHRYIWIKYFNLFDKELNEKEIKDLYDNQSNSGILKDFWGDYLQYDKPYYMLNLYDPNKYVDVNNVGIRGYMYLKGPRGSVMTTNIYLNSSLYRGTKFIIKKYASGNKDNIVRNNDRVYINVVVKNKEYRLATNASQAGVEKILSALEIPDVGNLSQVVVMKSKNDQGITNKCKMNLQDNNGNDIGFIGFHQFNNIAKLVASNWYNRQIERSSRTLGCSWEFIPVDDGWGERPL
Lethal factor (Bacillus anthracis), sequence (P15917 whole entry, looked up): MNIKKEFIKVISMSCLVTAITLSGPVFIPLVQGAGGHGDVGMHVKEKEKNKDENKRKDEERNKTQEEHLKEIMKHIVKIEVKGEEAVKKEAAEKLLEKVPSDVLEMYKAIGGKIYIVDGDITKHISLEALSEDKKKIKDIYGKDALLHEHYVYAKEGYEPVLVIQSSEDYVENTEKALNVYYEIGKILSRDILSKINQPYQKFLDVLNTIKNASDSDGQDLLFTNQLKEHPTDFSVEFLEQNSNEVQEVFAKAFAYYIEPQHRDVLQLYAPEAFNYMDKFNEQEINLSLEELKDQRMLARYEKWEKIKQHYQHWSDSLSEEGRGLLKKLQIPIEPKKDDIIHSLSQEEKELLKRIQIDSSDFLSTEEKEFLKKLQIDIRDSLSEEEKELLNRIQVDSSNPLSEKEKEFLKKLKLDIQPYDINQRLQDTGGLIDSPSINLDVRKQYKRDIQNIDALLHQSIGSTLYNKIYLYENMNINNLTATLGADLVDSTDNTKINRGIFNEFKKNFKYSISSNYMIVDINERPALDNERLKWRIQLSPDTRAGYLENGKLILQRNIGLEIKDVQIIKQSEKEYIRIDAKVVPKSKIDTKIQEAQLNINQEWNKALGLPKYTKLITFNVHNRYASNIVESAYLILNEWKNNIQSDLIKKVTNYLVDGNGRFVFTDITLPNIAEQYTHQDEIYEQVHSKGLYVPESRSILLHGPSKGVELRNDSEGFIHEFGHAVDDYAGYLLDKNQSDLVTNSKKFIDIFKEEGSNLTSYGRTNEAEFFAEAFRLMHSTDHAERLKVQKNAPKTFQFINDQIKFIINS

O=C1C(O)CC2c3ccccc3CC3(CCCC3)N12 (stereo not given)
inactive: [1] 2% | [2] -1.5% | [3] -6%

CCn1cc(C(=O)O)c(=O)c2cc(F)c(N3CCNCC3)cc21
inactive: [1] -0.1% | [2] -0.5% | [3] 2.3%

NNC(=O)c1ccncc1
inactive: [1] 1.1% | [2] -0.2% | [3] 5.3%

CC(=O)N1CC23C=CC(CC2CC12CCCCCC2)O3 (stereo not given)
inactive: [1] 1.3% | [2] -1.4% | [3] 1.3%

CC[C@H]1OC(=O)[C@H](C)[C@@H](O[C@H]2C[C@@](C)(OC)[C@@H](O)[C@H](C)O2)[C@H](C)[C@@H](O[C@@H]2O[C@H](C)C[C@H](N(C)C)[C@H]2O)[C@](C)(O)C[C@@H](C)[C@@H]2N[C@@H](COCCOC)O[C@H]([C@H]2C)[C@]1(C)O
inactive: [1] 3.3% | [2] 0.7% | [3] -1.4%

C=CCC1(Cl)C(=O)C(Cl)=C(N2CCOCC2)C1(OC)OC (stereo not given)
inactive: [1] -1.2% | [2] -1.2% | [3] 0%

COc1ccc(C(Cl)=C(c2ccc(OC)cc2)c2ccc(OC)cc2)cc1
inactive: [1] 1.5% | [2] -0.6% | [3] -1.1%

Cc1cccc(Nc2ncccc2C(=O)O)c1C
inactive: [1] -2.7% | [2] -1.6% | [3] -4.7%

O=C(Oc1ccc2c3c(c(=O)oc2c1)CCCC3)c1ccco1
inactive: [1] -0.9% | [2] -1.1% | [3] -3.9%

CCc1cc(/C(Cc2ccccn2)=N\O)c(O)cc1O
inactive: [1] -2.8% | [2] -2.8% | [3] -5.1%

CC(C)CN1CCN(Cc2ccc(C#CC(C)(C)O)cc2)CC1CCO (stereo not given)
inactive: [1] 3.7% | [2] -1.1% | [3] -2.1%

C[N+]12CCC(CC1)C(OC(=O)C(O)(c1ccccc1)c1ccccc1)C2 (stereo not given)
inactive: [1] 1% | [2] 0.1% | [3] -0.4%

C(=C\c1ccc2ccccc2n1)/c1ccccc1
inactive: [1] 1.3% | [2] 0.8% | [3] -3.3%

COc1ccc(C2c3c(n[nH]c3C)CC(C)(O)C2C(C)=O)cc1OC (stereo not given)
inactive: [1] 4% | [2] 0.1% | [3] -2.7%

NC(=O)[C@@H]1[C@@H]2C(=O)N(c3ccc(F)cc3)C(=O)[C@@H]2[C@H]2C=Cc3ccccc3N21
inactive: [1] 0.9% | [2] 1.5% | [3] -5.6%

N/C(=N\OC(=O)c1ccc(Br)o1)c1ccccn1
inactive: [1] -0.2% | [2] -0.3% | [3] 0.7%

COc1ccc(/C=C2\CCn3c2nc2cc(C(=O)O)ccc2c3=O)cc1OC
inactive: [1] 1.4% | [2] 1% | [3] 8%

O=C(Nc1ccc(Oc2c(F)c(F)c(F)c(F)c2F)cc1)OC1CCN2Cc3ccccc3N=C12 (stereo not given)
inactive: [1] -1.9% | [2] -1.4% | [3] 2.6%

COc1cccc(OCC(O)CO)c1 (stereo not given)
inactive: [1] -1.4% | [2] -1.1% | [3] -9.1%

CCOc1ccc(C(=O)NCC2(c3ccccc3)CCOCC2)cc1
inactive: [1] -5.3% | [2] -0.2% | [3] -6.4%

COc1c2c(nc3occc13)C(CC=C(C)C)(OC)C(O)CC2 (stereo not given)
inactive: [1] 0.8% | [2] 0.9% | [3] -4.1%

C=CCNC(=S)N1CCc2c([nH]c3ccccc23)C1C (stereo not given)
inactive: [1] 1.4% | [2] 0.4% | [3] 0.1%

CC(=O)N1CCN2C(=O)C1CCCC(=O)c1cc(C(C)C)ccc12 (stereo not given)
inactive: [1] -1.6% | [2] -1.6% | [3] -5.3%

Cc1ccc2c(CN3CCN(Cc4ccc5c(c4)OCO5)CC3)cc(=O)oc2c1C
inactive: [1] -2.8% | [2] 0.6% | [3] -5.7%

COc1ccc2c(c1)C(=O)CC(c1ccccc1F)O2 (stereo not given)
inactive: [1] 1.4% | [2] -0.4% | [3] -0.9%

O=C1c2ccccc2C(=O)C1c1ccccc1
inactive: [1] -2.6% | [2] 0.2% | [3] 9.8%

CC(/C=C1\SC(=O)N(CCCC(=O)O)C1=O)=C\c1ccccc1
inactive: [1] 3.5% | [2] 1.3% | [3] -5.6%

COc1ccc(C2C3C(C)=NN=C3CC(C)(O)C2C(C)=O)cc1 (stereo not given)
inactive: [1] -2% | [2] -0.6% | [3] 4%

C[C@]12C=CC(=O)C=C1CCC1C3CC[C@](O)(C(=O)CO)[C@@]3(C)CC3OC312 (stereo not given in full)
inactive: [1] -1.8% | [2] -2.7% | [3] -7.3%

Cc1[nH]nc(-c2ccc(O)cc2O)c1Oc1ccccc1
inactive: [1] 0.6% | [2] -0.4% | [3] -5.3%

CCc1cc2c(=O)c(-c3nc(C)cs3)c(CCCC(=O)O)oc2cc1O
inactive: [1] 1.9% | [2] -1.9% | [3] -3.9%

COc1cc(C(=O)OCCCN(C)C)cc(OC)c1OC
inactive: [1] -0.2% | [2] -0.5% | [3] 1.8%

Cc1ccc(C2CC(c3cccs3)=NN2C(=O)c2ccco2)o1 (stereo not given)
inactive: [1] -0.5% | [2] -0.5% | [3] 1.3%

CNCCCC1c2ccccc2C=Cc2ccccc21
inactive: [1] -5.9% | [2] -1.6% | [3] -1%

O=C1C(Cc2c[nH]c3ccccc23)NC(=S)N1Cc1ccccc1 (stereo not given)
inactive: [1] -0.2% | [2] 0.3% | [3] -1.8%

CCN1CCN(C(=S)c2ccc(OC)cc2)CC1
inactive: [1] 2.2% | [2] -0.9% | [3] 11.9%

C[C@H]([C@@H](N)C(=O)N[C@@H](C(=O)O)[C@@H]1O[C@H](n2ccc(=O)[nH]c2=O)[C@@H](O)[C@H]1O)[C@@H](O)c1ccc(O)cn1
inactive: [1] 0.3% | [2] -1% | [3] -3.6%

CC1(C)Cc2ccccc2-c2nc(-c3ccccc3)oc(=O)c21
inactive: [1] -1.9% | [2] 0% | [3] -0.2%

O=C1OC(=O)C2C1[C@@H]1CC[C@H]2O1 (stereo not given in full)
inactive: [1] 1.3% | [2] 0.8% | [3] -0.9%

COc1ccccc1NC(=O)C12CCC(C)(C(=O)C1)C2(C)C (stereo not given)
inactive: [1] -1% | [2] 0.8% | [3] 0.3%

OC(CCN1CCCC1)(c1ccccc1)C1CCCCC1 (stereo not given)
inactive: [1] -0.8% | [2] -0.7% | [3] -2.2%

CC(=O)OCC(=O)[C@H]1CC[C@H]2[C@@H]3CCC4=CC(=O)CC[C@]4(C)[C@H]3CC[C@]12C
inactive: [1] -5.8% | [2] -1.1% | [3] -5.7%

Clc1ccc2c(c1)[C@H]1OCC[C@H]1[C@@H](c1ccco1)N2
inactive: [1] 0.3% | [2] -0.7% | [3] -4.1%

CN1C(=O)C(O)(CC(=O)c2ccccc2O)c2cc(Br)ccc21 (stereo not given)
inactive: [1] 3.2% | [2] -0.1% | [3] -5.4%

Cc1ccc(N2CCN(C(=S)c3ccc(-c4cccc([N+](=O)[O-])c4)o3)CC2)cc1
inactive: [1] -0.6% | [2] -1.4% | [3] -5.3%

OC(CCN1CCCCC1)(c1ccccc1)c1ccccc1
inactive: [1] 0.9% | [2] 0.5% | [3] -0.2%

CCOc1ncnc2c1[nH]c1ccccc12
inactive: [1] 5.6% | [2] 0.5% | [3] -0.4%

CCCCCCCC(=O)OCC(=O)[C@@]1(O)CC[C@H]2[C@@H]3CCC4=CC(=O)CC[C@]4(C)[C@H]3[C@@H](O)C[C@@]21C
inactive: [1] -3.8% | [2] 0.3% | [3] 4.7%

Cc1onc(-c2c(Cl)cccc2Cl)c1C(=O)NC1C(=O)N2C1SC(C)(C)C2C(=O)O (stereo not given)
inactive: [1] 1.2% | [2] 0.2% | [3] 2.3%

O=c1[nH]cnc2c1ncn2[C@@H]1O[C@H](CO)[C@@H](O)[C@H]1O
inactive: [1] 1.2% | [2] 0.1% | [3] -8%

COc1cccc(-n2c(C)c3c(OC)cccc(=O)c3c2C)c1
inactive: [1] -8.1% | [2] -0.7% | [3] -13.5%

COc1ccc(CCn2c(C)nc3c(c(=O)c4ccccc4n3C)c2=O)cc1
inactive: [1] 3.4% | [2] 0.2% | [3] 5.5%

Cc1ccc(Cl)c(Nc2ccccc2C(=O)O)c1Cl
inactive: [1] -4.5% | [2] 0.2% | [3] 0.3%

CC(C)(C)C(=O)NC(=S)Nc1sc2c(c1C(N)=O)CCC2
inactive: [1] 0.8% | [2] 0.4% | [3] -1.2%

COc1cc2c(cc1OC)-c1cc(NC3CCCCCC3)nc(=O)n1CC2
inactive: [1] -2.3% | [2] -1.4% | [3] -7.4%
